Results as given in PubChem BioAssay (Tox21).
Results filed as inconclusive are left out. The source made the active and inactive calls. Unless noted, calls follow the shape of the dose curve; as a rule, active = well fitted curve in the direction sought with a large enough effect in the repeat runs; inconclusive = weak or mixed curves; inactive = no such curve, though single readings can be large; an effect the other way counts as inactive or inconclusive.

How the values were obtained:
[1] = qHTS assay to identify small molecule agonists of the TGF-beta/Smad signaling pathway - cell viability counter screen (AID 1346829); details: SBE-bla HEK293T viability, CellTiter-Glo luminescence, 5 h; series mostly up to 76.8 µM; also: top concentration of the series differs between compounds; nearly all actives have a fitted effect of over 45% in size
Outline: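 SBE-bla HEK 293T cells plated overnight, compound exposure 5 hr at 37 C. Viability read in the same wells by CellTiter-Glo luminescence after 30 min at room temperature, following the beta-lactamase read.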

[2] = qHTS assay to identify small molecule agonists of the TGF-beta/Smad signaling pathway (AID 1346859; active = well fitted activation curve with a large enough effect in the signal ratio in the repeat runs, not every such curve was filed as active; the % refers to the signal ratio); details: SBE-bla HEK293T, TGF-beta/Smad beta-lactamase reporter, 5 h; series mostly up to 76.8 µM
Outline: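 Screening used HEK 293T SBE-bla cells at 4,000/well. Test agents: 5 hr, 37 C. Detection: FRET substrate, 2 hr RT, then excitation 405 nm with emissions at 460 and 530 nm.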

[3] = Caspase-3/7 induction in CHO-K1 cells by small molecules, qHTS cell viability counter screen (AID 1346979); details: CellTiter-Fluor fluorescence, 17 h; series mostly up to 92.4 µM; also: nearly all actives have a fitted effect of over 35% in size
Outline: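 Following a 5hr settling period, CHO-K1 cells at 1,500 per well received DMSO-dissolved compounds. Cell viability was quantified 16hr later by CellTiter-Fluor fluorescence, measured after 1hr with reagent at 37C.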

[4] = Caspase-3/7 induction in CHO-K1 cells by small molecules, qHTS assay (AID 1346980); details: CHO-K1 caspase-3/7 induction, Caspase-Glo luminescence, 17 h; series mostly up to 92.4 µM; also: nearly all actives have a fitted effect of over 15% in size
Outline: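 Luminescent Caspase-Glo 3/7 read (30min, room temperature) quantified apoptosis induction. Cells were wild-type CHO-K1, treated with compound for 17hr at 37 C and 5% CO2.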

[5] = Caspase-3/7 induction in HepG2 cells by small molecules, qHTS cell viability counter screen (AID 1346981); details: CellTiter-Fluor fluorescence, 17 h; series mostly up to 92.4 µM; also: nearly all actives have a fitted effect of over 30% in size
Outline: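 Treatment of HepG2 cells with DMSO-delivered compounds ran 16 hr at 37 C following a 5-hr pre-incubation of 2,000 cells/well. CellTiter-Fluor fluorescence, read after 1 hr, served as the viability measure in a qHTS format.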

[6] = biological target: Cytochrome P450 2C19 (Homo sapiens) (UniProt P33261); experiment: Cytochrome P450 Family 2 Subfamily C Member 19 (CYP2C19) small molecule antagonists: luciferase reporter qHTS assay (AID 1671197); details: P450-Glo CYP2C19 enzyme, luciferin luminescence, 1 h; series mostly up to 115 µM; also: nearly all actives have a fitted effect of over 65% in size
Outline: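 P450-Glo CYP2C19 system: enzyme-substrate mix with compound 10 min at room temperature, then NADPH regeneration solution, 1 h at 37C. Proluciferin-to-luciferin conversion detected by luminescence after 20 min with detection reagent; ketoconazole as positive control.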

[7] = biological target: Cytochrome P450 2C9 (Homo sapiens) (UniProt P11712); experiment: Cytochrome P450 Family 2 Subfamily C Member 9 (CYP2C9) small molecule antagonists: luciferase reporter qHTS assay (AID 1671198); details: P450-Glo CYP2C9 enzyme assay, luciferin luminescence; series mostly up to 115 µM; also: nearly all actives have a fitted effect of over 50% in size
Outline: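 Enzyme-substrate mix preincubated with compound 10 min at room temperature; reaction started with NADPH regeneration solution, 1 h 37C. Luminescent luciferin product read after 20 min detection reagent.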

[8] = biological target: Cytochrome P450 1A2 (Homo sapiens) (UniProt P05177); experiment: Cytochrome P450 Family 1 Subfamily A Member 2 (CYP1A2) small molecule antagonists: luciferase reporter qHTS assay (AID 1671199); details: P450-Glo CYP1A2 enzyme, luciferin luminescence, 1 h; series mostly up to 115 µM; also: nearly all actives have a fitted effect of over 50% in size; also: potency is read from the fitted curve at half-maximal effect
Outline: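 Read-out is luminescence from luciferin detection reagent (20 min) proportional to CYP1A2 activity; compounds in DMSO preincubated 10 min with enzyme and proluciferin substrate, then NADPH regeneration solution, 1 h, room temperature.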

[9] = biological target: Voltage-gated inwardly rectifying potassium channel KCNH2 (Homo sapiens) (UniProt Q12809); experiment: Human Ether-a-go-go-Related Gene (hERG) channel small molecule antagonists: fluorescence cell-based qHTS assay (AID 1671200); details: hERG-U2OS cells, FluxOR thallium flux fluorescence; series mostly up to 76.8 µM;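 also: hERG-expressing U2OS cells given a thallium stimulus after FluxOR II dye loading; nearly all actives have a fitted effect of over 50% in size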
Outline: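 In this thallium-flux screen, overnight-cultured U2OS cells bearing the channel are dye-loaded in darkness for an hour, rested 10 min at room temperature, and then monitored kinetically at 480/540 nm for two minutes post-stimulus.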

[10] = biological target: Cytochrome P450 3A4 (Homo sapiens) (UniProt P08684); experiment: Cytochrome P450 Family 3 Subfamily A Member 4 (CYP3A4) small molecule antagonists: luciferase reporter qHTS assay (AID 1671201); details: P450-Glo CYP3A4 enzyme, luciferin luminescence, 1 h; series mostly up to 115 µM; also: nearly all actives have a fitted effect of over 50% in size
Outline: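 CYP3A4 activity was followed with a P450-Glo proluciferin substrate. Test compounds in DMSO were preincubated 10 min; NADPH regeneration then ran 1 h, and light output was read 20 min after detection reagent.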

[11] = Human pregnane X receptor (PXR) small molecule agonists, qHTS cell viability counter screen (AID 1346977); details: PXR-Luc HepG2 viability, CellTiter-Fluor, 24 h; series mostly up to 92.4 µM; also: nearly all actives have a fitted effect of over 50% in size
Outline: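 In each well, the PXR reporter HepG2 line was checked for viability: CellTiter-Fluor reagent added 23hr post-dosing, fluorescence read after 1hr incubation at 37C.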

[12] = Caspase-3/7 induction in HepG2 cells by small molecules, qHTS assay (AID 1346978); details: HepG2 caspase-3/7 activation, Caspase-Glo luminescence, 17 h; series mostly up to 92.4 µM; also: nearly all actives have a fitted effect of over 15% in size
Outline: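 Caspase-3/7 induction was measured by Caspase-Glo 3/7 luminescence (30 min, room temperature) after a 17 hr compound exposure of wild-type HepG2 cells seeded at 2,000 per well and pre-incubated 5 hr.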

[13] = biological target: Nuclear receptor subfamily 1 group I member 2 (Homo sapiens) (UniProt O75469); experiment: Human pregnane X receptor (PXR) small molecule agonists, qHTS assay (AID 1346982); details: PXR-Luc HepG2, CYP3A4 luciferase reporter, 24 h; series mostly up to 92.4 µM; also: nearly all actives have a fitted effect of over 35% in size
Outline: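 Stable HepG2 line reporting PXR-mediated CYP3A4 expression via luciferase. Treatment: 24 hr with compounds in DMSO at 37 C. Detection: ONE-Glo luminescence.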

[14] = biological target: Cytochrome P450 2D6 (Homo sapiens) (UniProt P10635); experiment: Cytochrome P450 Family 2 Subfamily D Member 6 (CYP2D6) small molecule antagonists: luciferase reporter qHTS assay (AID 1671196); details: P450-Glo CYP2D6 enzyme assay, luciferin luminescence, 1 h; series mostly up to 115 µM; also: nearly all actives have a fitted effect of over 50% in size
Outline: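 Chemicals tested for interference with CYP2D6 activity; proluciferin substrate, NADPH regeneration, 1 h at room temperature, luminescent detection.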

[15] = biological target: Thyrotropin-releasing hormone receptor (Homo sapiens) (UniProt P34981); experiment: qHTS assay to identify small molecule antagonists of the thyrotropin-releasing hormone receptor (TRHR) signaling pathway (AID 1346877; active = well fitted inhibition curve with a large enough effect in the repeat runs, not every such curve was filed as active); details: TRHR-HEK293, TRH-induced calcium fluorescence, antagonist mode; series mostly up to 51.3 µM
Outline: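 Overnight-plated (18 h, 37 °C) HEK293 cells expressing TRHR were dye-loaded 2 h, treated with compound, then stimulated with TRH at 1 nM final. Fluorescence intensity was captured every second for 3 min.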

[16] = biological target: Thyrotropin-releasing hormone receptor (Homo sapiens) (UniProt P34981); experiment: qHTS assay to identify small molecule agonists of the thyrotropin-releasing hormone receptor (TRHR) signaling pathway (AID 1346891; calls by dose curve); details: TRHR-HEK293 calcium fluorescence, agonist mode; series mostly up to 57.6 µM
Outline: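 Readout was intracellular calcium fluorescence in TRHR-Hek293 cells. Cells were incubated 18 h, dye-loaded 2 h at 37 °C, and treated with compound in agonist mode.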

[17] = biological target: Nuclear receptor subfamily 1 group I member 2 (Rattus norvegicus) (UniProt Q9R1A7); experiment: Rat pregnane X receptor (rPXR) activation by small molecules, qHTS assay (AID 1346983); details: rPXR luciferase reporter cells, One-Glo luminescence, 24 h; max activation: active compounds read high; also: nearly all actives have a fitted effect of over 20% in size
Outline: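 Luminescent readout (One-Glo luciferase, 30 min room temperature) followed 24 hr compound treatment at 37 C of rPXR cells plated 2,000 per well and preincubated 5hr; qHTS format with compounds delivered in DMSO.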

[18] = biological target: Nuclear receptor subfamily 1 group I member 2 (Homo sapiens) (UniProt O75469); experiment: CYP3A4 induction through human pregnane X receptor (PXR) by small molecules, qHTS assay (AID 1346984); details: DPX-2 HepG2 PXR, CYP3A4-luciferin luminescence, 24 h; series mostly up to 46.1 µM; also: nearly all actives have a fitted effect of over 40% in size
Outline: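 After 24 h at 37C with compound, DPX-2 cells (HepG2, co-transfected PXR response element and CYP3A4 promoter-luciferase) got 3uM final P450-Glo Luciferin-IPA for 3 h; One-Glo luminescence followed.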

[19] = biological target: Nuclear receptor subfamily 1 group I member 2 (Homo sapiens) (UniProt O75469); experiment: Human pregnane X receptor (PXR) activation by small molecules, qHTS assay (AID 1346985); details: DPX-2 HepG2 CYP3A4-luciferase, 24 h; series mostly up to 38.3 µM; also: nearly all actives have a fitted effect of over 40% in size
Outline: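 DPX-2 cells (HepG2 co-transfected with a PXR response element and a CYP3A4-promoter luciferase construct) were seeded at 2,000 per well, rested 5 hr at 37C, then exposed to DMSO-dissolved compounds for 24 hr. Activation was read as luciferase luminescence.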
% is scaled to controls: 0 for no effect and ±100 for the full control effect.

Sequence of Voltage-gated inwardly rectifying potassium channel KCNH2 (Homo sapiens) (Q12809 whole entry, looked up): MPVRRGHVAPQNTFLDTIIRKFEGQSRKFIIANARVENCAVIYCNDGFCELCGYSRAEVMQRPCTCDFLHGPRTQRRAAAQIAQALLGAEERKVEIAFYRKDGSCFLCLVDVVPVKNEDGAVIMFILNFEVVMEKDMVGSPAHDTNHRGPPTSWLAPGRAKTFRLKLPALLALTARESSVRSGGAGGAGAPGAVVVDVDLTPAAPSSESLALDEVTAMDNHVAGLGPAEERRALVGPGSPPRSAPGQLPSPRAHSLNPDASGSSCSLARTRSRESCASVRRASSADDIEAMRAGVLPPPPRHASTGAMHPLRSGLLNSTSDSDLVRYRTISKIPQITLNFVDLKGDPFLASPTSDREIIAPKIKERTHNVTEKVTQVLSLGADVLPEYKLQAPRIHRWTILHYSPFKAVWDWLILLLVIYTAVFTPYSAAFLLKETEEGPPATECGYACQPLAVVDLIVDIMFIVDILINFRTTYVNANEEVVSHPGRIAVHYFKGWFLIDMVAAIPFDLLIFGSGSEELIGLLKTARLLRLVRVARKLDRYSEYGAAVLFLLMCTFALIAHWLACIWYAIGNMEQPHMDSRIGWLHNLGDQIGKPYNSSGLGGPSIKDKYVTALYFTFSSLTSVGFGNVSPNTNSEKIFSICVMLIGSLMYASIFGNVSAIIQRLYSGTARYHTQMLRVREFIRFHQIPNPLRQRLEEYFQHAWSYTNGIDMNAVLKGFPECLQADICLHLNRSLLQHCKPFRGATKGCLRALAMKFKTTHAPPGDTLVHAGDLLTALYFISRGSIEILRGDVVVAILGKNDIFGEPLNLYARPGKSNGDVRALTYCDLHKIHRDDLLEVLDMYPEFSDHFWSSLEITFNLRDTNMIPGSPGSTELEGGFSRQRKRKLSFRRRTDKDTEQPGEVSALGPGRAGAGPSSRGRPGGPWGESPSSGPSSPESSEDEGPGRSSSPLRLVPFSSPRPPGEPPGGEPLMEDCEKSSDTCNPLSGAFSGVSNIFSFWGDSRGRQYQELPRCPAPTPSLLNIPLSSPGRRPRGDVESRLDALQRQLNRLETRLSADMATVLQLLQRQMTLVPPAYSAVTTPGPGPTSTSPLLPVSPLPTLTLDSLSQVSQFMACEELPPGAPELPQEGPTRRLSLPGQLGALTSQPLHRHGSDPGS
Sequence of Cytochrome P450 2C19 (Homo sapiens) (P33261 whole entry, looked up): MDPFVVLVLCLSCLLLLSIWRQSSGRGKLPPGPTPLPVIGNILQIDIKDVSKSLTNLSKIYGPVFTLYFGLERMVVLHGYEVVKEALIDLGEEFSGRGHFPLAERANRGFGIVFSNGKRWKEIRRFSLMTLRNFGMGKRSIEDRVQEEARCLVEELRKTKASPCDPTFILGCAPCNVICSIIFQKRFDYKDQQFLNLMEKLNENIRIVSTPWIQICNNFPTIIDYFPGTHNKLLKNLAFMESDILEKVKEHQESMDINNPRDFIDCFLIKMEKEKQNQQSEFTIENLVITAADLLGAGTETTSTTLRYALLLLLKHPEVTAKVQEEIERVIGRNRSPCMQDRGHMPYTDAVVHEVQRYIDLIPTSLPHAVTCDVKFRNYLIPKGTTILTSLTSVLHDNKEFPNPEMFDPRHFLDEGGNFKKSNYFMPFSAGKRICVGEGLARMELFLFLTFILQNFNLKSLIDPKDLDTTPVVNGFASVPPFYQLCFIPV
Sequence of Cytochrome P450 2C9 (Homo sapiens) (P11712 whole entry, looked up): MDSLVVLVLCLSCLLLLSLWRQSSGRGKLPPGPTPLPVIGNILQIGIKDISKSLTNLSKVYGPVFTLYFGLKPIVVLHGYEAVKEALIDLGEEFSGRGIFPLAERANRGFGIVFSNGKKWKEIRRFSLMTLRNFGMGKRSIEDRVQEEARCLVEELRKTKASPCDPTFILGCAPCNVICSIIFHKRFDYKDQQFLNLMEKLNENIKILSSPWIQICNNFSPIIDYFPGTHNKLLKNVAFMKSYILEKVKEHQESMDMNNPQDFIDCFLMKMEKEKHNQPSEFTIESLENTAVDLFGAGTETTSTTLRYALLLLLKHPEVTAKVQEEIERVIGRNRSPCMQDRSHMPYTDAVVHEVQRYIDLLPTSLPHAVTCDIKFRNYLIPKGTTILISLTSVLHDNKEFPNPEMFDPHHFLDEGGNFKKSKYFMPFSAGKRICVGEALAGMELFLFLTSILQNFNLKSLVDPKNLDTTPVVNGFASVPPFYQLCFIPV
Sequence of Cytochrome P450 2D6 (Homo sapiens) (P10635 whole entry, looked up): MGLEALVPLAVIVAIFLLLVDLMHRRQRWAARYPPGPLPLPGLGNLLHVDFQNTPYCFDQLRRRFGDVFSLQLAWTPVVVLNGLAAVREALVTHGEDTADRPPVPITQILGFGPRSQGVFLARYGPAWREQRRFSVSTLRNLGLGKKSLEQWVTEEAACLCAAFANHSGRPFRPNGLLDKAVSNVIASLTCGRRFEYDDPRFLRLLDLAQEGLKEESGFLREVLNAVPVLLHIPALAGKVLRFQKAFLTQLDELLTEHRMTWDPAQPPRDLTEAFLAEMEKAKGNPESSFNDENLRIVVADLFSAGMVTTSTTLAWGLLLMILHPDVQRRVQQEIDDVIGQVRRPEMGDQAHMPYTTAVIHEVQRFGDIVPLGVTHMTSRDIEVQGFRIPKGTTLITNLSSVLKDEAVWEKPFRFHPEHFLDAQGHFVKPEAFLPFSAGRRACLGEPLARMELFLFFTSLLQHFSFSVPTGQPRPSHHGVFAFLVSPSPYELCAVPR
Sequence of Nuclear receptor subfamily 1 group I member 2 (Homo sapiens) (O75469 whole entry, looked up): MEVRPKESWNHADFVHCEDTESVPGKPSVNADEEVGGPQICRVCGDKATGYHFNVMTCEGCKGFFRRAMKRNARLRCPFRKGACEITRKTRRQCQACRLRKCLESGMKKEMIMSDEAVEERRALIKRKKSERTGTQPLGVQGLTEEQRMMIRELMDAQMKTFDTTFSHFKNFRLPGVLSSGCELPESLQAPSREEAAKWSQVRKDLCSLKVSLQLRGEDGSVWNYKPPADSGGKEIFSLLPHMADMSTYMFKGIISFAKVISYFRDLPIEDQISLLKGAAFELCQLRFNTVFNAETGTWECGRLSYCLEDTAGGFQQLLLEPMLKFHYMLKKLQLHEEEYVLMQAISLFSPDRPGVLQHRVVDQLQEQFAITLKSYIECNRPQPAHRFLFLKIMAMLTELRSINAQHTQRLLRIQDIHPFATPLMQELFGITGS
Sequence of Cytochrome P450 1A2 (Homo sapiens) (P05177 whole entry, looked up): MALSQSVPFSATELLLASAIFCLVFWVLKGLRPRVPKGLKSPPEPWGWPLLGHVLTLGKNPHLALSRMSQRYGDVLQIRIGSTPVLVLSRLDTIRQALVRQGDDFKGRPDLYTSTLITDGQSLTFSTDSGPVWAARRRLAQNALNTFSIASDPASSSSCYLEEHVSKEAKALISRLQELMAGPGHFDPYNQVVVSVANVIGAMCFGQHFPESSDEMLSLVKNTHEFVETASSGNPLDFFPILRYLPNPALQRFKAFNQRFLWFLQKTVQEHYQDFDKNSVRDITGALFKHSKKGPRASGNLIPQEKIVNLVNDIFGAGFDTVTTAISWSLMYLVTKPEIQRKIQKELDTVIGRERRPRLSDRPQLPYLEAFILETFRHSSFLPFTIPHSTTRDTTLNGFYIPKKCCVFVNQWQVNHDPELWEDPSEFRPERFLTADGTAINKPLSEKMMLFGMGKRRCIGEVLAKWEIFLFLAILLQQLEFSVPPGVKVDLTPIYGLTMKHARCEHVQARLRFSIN
Sequence of Thyrotropin-releasing hormone receptor (Homo sapiens) (P34981 whole entry, looked up): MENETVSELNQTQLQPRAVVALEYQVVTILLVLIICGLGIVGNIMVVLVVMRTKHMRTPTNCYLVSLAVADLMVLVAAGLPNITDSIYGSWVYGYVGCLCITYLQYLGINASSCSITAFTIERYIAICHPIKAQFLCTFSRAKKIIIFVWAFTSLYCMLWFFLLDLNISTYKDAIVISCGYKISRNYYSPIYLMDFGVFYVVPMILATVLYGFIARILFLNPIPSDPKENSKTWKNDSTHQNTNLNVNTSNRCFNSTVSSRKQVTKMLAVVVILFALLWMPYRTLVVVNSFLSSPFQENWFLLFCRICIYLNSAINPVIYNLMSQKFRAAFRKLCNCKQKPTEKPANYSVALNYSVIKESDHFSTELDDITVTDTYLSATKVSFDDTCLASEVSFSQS
Sequence of Cytochrome P450 3A4 (Homo sapiens) (P08684 whole entry, looked up): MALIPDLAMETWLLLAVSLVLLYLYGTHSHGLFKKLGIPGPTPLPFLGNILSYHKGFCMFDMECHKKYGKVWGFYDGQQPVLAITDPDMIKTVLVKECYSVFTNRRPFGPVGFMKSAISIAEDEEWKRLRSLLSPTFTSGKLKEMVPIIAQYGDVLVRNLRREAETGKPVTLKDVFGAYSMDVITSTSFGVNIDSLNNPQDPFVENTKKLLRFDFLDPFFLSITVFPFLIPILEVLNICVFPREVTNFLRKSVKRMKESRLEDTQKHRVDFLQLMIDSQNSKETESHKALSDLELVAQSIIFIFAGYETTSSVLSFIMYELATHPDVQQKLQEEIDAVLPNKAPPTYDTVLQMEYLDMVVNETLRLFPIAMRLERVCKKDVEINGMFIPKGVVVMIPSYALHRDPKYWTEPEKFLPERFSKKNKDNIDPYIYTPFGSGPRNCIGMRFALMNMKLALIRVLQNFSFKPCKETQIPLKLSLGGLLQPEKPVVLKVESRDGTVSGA
Sequence of Nuclear receptor subfamily 1 group I member 2 (Rattus norvegicus) (Q9R1A7 whole entry, looked up): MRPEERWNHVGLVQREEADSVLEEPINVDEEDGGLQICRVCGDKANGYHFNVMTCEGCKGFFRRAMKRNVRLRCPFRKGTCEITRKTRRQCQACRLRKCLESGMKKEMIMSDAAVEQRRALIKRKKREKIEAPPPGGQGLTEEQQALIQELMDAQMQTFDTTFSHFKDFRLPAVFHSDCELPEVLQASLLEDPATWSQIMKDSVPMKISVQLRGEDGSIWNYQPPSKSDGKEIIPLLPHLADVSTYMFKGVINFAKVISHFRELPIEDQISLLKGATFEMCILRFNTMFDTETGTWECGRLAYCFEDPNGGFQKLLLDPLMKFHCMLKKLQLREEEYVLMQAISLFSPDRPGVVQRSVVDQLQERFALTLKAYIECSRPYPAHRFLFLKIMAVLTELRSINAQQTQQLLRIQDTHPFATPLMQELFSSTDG

O=c1[nH]c(=O)c2cn[nH]c2[nH]1
inactive: outcome [1] | outcome [2] | Potency [3] | outcome [4] | outcome [5] | Potency [6] | Potency [7] | Potency [8] | Potency [9] | Potency [10]

COC(=O)c1ccc(C(=O)O)cc1
inactive: outcome [1] | outcome [2] | outcome [11] | outcome [12] | Potency [3] | outcome [4] | Potency [13] | Potency [6] | Potency [8] | Potency [9]

Cc1ccc(N)nc1
inactive: outcome [1] | outcome [2] | outcome [11] | outcome [12] | Potency [3] | outcome [4] | Potency [13] | Potency [6] | Potency [7] | Potency [9]

COC(=O)c1cc(Cl)c(NC(C)=O)cc1OC
inactive: outcome [1] | outcome [2] | outcome [11] | Potency [3] | outcome [4] | outcome [5] | Potency [13] | Potency [14] | Potency [6] | Potency [7] | Potency [9] | Potency [10]
active: Potency [8] 2.45 µM

O=Cc1ccccc1S(=O)(=O)O
inactive: outcome [1] | outcome [2] | outcome [11] | outcome [12] | Potency [3] | outcome [5] | Potency [13] | Potency [14] | Potency [6] | Potency [9] | Potency [10]

c1cc2ccc3ccc4ccc5cccc6c(c1)c2c3c4c56
active: Potency [8] 0.2 µM
inactive: activity change, negative = cytotoxicity [1] 8.19% [at 2.72 µM] | activation [2] 25.1% [at 2.72 µM] | caspase activation [12] 1.34% [at 3.27 µM] | activity change, negative = cytotoxicity [3] 14.9% [at 3.27 µM] | caspase-3/7 activation [4] 0.273% [at 3.27 µM] | activity change, negative = cytotoxicity [5] -2.99% [at 3.27 µM] | activation [13] 3.44% [at 3.27 µM] | activity change, negative = inhibition [6] -3.91% [at 4.07 µM] | activity change, negative = inhibition [7] -14.6% [at 4.07 µM] | activity change, negative = inhibition [9] 0.437% [at 2.72 µM]

O=C(O)COc1ccc2ccccc2c1
inactive: outcome [1] | outcome [15] | Potency [16] | outcome [12] | outcome [4] | outcome [5] | Potency [13] | Potency [14] | Potency [6] | Potency [8] | Potency [9] | Potency [10]

O=C(O)P(=O)(O)O
inactive: outcome [2] | outcome [15] | Potency [16] | outcome [11] | outcome [12] | Potency [3] | outcome [4] | Potency [13] | max activation [17] -4.52% | outcome [18] | outcome [19] | Potency [14] | Potency [6] | Potency [7] | Potency [8] | Potency [9] | Potency [10]
